The panel holds about 79,000 compounds, 15% with a hit somewhere; the sample as a whole holds those more often. Active and inactive are the calls of the source. No stated cut-off is given here; in the data, active means growth inhibition above about 70%; inactive means the rest.
How the values were obtained:
[1] = NCI Yeast Anticancer Drug Screen. Data for the rad50 strain (AID 155);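 further: 0% = growth of vehicle-only cultures of the same strain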; conditions: S. cerevisiae rad50 strain growth inhibition, hits give high values
Summary of the method: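 Genetically altered yeast (DNA repair pathway); compound treatment; growth inhibition vs vehicle ctrl.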

[2] = NCI Yeast Anticancer Drug Screen. Data for the mec2-1 strain (AID 157); conditions: S. cerevisiae mec2-1 strain, hits give high values
Summary of the method: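 Test agents were screened against the mec2-1 yeast strain, with defined DNA repair or cell cycle alteration. Growth was scored as inhibition against vehicle-only controls.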

[3] = NCI Yeast Anticancer Drug Screen. Data for the sgs1 mgt1 strain (AID 161);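 further: 0% = growth of cultures given vehicle only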; conditions: S. cerevisiae sgs1 mgt1 strain, hits give high values
Summary of the method: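 Inhibition of yeast growth, normalised to vehicle-treated controls, is reported for a strain bearing genetic alterations in DNA damage repair.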

[4] = NCI Yeast Anticancer Drug Screen. Data for the cln2 rad14 strain (AID 165);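 further: 0% = growth equal to vehicle treated cultures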; conditions: S. cerevisiae cln2 rad14 strain, hits give high values
Summary of the method: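 Growth of compound-exposed yeast (cln2 rad14 genotype) measured and expressed as inhibition relative to vehicle.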

[5] = NCI Yeast Anticancer Drug Screen. Data for the bub3 strain (AID 167); conditions: S. cerevisiae bub3 mutant strain, hits give high values
Summary of the method: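 Yeast carrying a defined mutation is treated with each compound, and growth is compared with that of vehicle-exposed cells to give inhibition.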

[6] = NCI Yeast Anticancer Drug Screen. Data for the mlh1 rad18 strain (AID 175); conditions: S. cerevisiae mlh1 rad18 strain growth inhibition, hits give high values
Summary of the method: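 In this whole-cell yeast screen, a strain with altered DNA damage repair is challenged with compound, and its growth is measured against matched vehicle-treated controls.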

[7] = at 5.0 µM (retest, dose inferred, filed as 0.5)
[8] = at 50.0 µM (retest, dose inferred, filed as 5.0)

Measured: growth inhibition

O=[N+]([O-])c1ccc(SP(=S)(c2ccccc2)c2ccccc2)c([N+](=O)[O-])c1
active: [1]; [8] 97% | [2]; [8] 98% | [3]; [8] 98% | [3]; at 50.0 µM 88.6% | [4]; [8] 96% | [4]; at 50.0 µM 83.2% | [5]; [8] 98% | [6]; [8] 99% | [6]; at 50.0 µM 70.5%
inactive: [1]; [7] 7% | [1]; at 50.0 µM 67.3% | [2]; [7] 17% | [2]; at 50.0 µM 48.3% | [3]; [7] 30% | [4]; [7] 5% | [5]; [7] 9% | [5]; at 50.0 µM 48% | [6]; [7] 28%

CCOc1c(Br)cc(N=Cc2ccc(N(CCCl)CCCl)c(OC)c2)cc1Br
active: [1]; [8] 80% | [1]; at 50.0 µM 85.2% | [2]; [8] 79% | [3]; at 50.0 µM 76.2% | [6]; [7] 73% | [6]; [8] 95% | [6]; at 50.0 µM 86.8%
inactive: [1]; [7] 6% | [2]; [7] -5% | [2]; at 50.0 µM 45.8% | [3]; [7] -86% | [3]; [8] 69% | [4]; [7] -3% | [4]; [8] 49% | [4]; at 50.0 µM 44.4% | [5]; [7] -11% | [5]; [8] -16% | [5]; at 50.0 µM -15.8%

Cc1ccc(NC(=O)CBr)cc1
active: [1]; [7] 92% | [1]; [8] 99% | [1]; at 50.0 µM 99.1% | [2]; [7] 97% | [2]; [8] 100% | [2]; at 50.0 µM 99.2% | [3]; [7] 97% | [3]; [8] 97% | [3]; at 50.0 µM 99.2% | [4]; [7] 97% | [4]; [8] 99% | [4]; at 50.0 µM 98.8% | [5]; [7] 95% | [5]; [8] 99% | [5]; at 50.0 µM 99% | [6]; [7] 94% | [6]; [8] 98% | [6]; at 50.0 µM 99%

CC1(C)N=C(N)N=C(N)N1c1ccc(OCC(=O)Nc2cccc(S(=O)(=O)F)c2)c(Cl)c1
inactive: [1]; [7] 4% | [1]; [8] 38% | [2]; [7] -20% | [3]; [7] -3% | [3]; [8] 63% | [3]; at 50.0 µM 64.1% | [4]; [7] -2% | [4]; [8] -5% | [4]; at 50.0 µM -25.9% | [5]; [7] -6% | [5]; [8] 32% | [5]; at 50.0 µM -1.45% | [6]; [7] 12% | [6]; [8] 65% | [6]; at 50.0 µM 45%
active: [1]; at 50.0 µM 70.5% | [2]; [8] 97% | [2]; at 50.0 µM 95.6%

CC(C)c1cc([N+](=O)[O-])cc([N+](=O)[O-])c1O
active: [1]; [8] 88% | [1]; at 50.0 µM 82.4% | [2]; [8] 90% | [3]; [8] 87% | [3]; at 50.0 µM 86.1% | [4]; [8] 82% | [5]; [8] 85% | [6]; [8] 90% | [6]; at 50.0 µM 80.7%
inactive: [1]; [7] 9% | [2]; [7] -20% | [2]; at 50.0 µM 62.1% | [3]; [7] 1% | [4]; [7] 8% | [4]; at 50.0 µM 58% | [5]; [7] -4% | [5]; at 50.0 µM 55.5% | [6]; [7] 6%

Source: PubChem BioAssay (NCI)
